Results filed as inconclusive are left out. Calls of active or inactive are those of the source. Unless noted, calls follow the shape of the full dose curve.
Columns and labels:
[1] = Nuclear factor erythroid 2-related factor 2/antioxidant responsive element (Nrf2/ARE) small molecule agonists: qHTS cell viability counter screen in human keratinocytes (AID 1919968; active = well fitted curve in the direction sought with a large enough effect in the repeat runs; an effect the other way counts as inactive or inconclusive; also: nearly all actives have a fitted effect of over 55% in size)
How it was run: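 Cytotoxicity was multiplexed with the Nrf2/ARE luciferase assay in the same wells. Stably transfected HaCaT keratinocytes were treated with test compounds for 23 h at 37 C. Cell viability was then measured by CellTiter-Fluor fluorescence.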

[2] = Nuclear factor erythroid 2-related factor 2/antioxidant responsive element (Nrf2/ARE) small molecule agonists: luciferase reporter gene qHTS assay in human keratinocytes (AID 1919969); also: nearly all actives have a fitted effect of over 35% in size
[3] = biological target: Gonadotropin-releasing hormone receptor (Homo sapiens) (UniProt P30968); assay: Human gonadotropin-releasing hormone receptor (GnRHR) small molecule agonists, calcium flux assay in GnRHR-HEK293 cells (AID 1920063); also: nearly all actives have a fitted effect of over 35% in size
How it was run: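 Agonist activity was measured as intracellular calcium flux in HEK293 cells engineered to stably express human GnRHR. After dye loading for 1 hour at 37 C, compounds in DMSO were added and fluorescence was followed for 3 minutes.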

[4] = biological target: KiSS-1 receptor (Homo sapiens) (UniProt Q969F8); assay: Human kisspeptin (KISS1R) small molecule agonists, calcium flux assay in KISS1R-HEK293 cells (AID 1920064; active = well fitted curve in the direction sought with a large enough effect in the repeat runs; an effect the other way counts as inactive or inconclusive)
How it was run: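 Agonist activity is monitored as intracellular calcium rise in engineered HEK293 cells carrying human KISS1R. Cells are dye-loaded for 1 h at 37 C before compound addition, and fluorescence is recorded for 3 min.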

[5] = G protein-coupled receptor (GPCR) small molecule agonists, calcium flux assay: HEK293 wild type cell line counter screen (AID 1920065)
How it was run: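 Seed cells, incubate 18 h (37 C, 5% CO2); add calcium dye, 1 h at 37 C; pin-transfer compounds, ATP control or DMSO; read fluorescence 480/540 nm each second for 3 min.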

[6] = p53 small molecule agonists, cell-based qHTS assay with human liver microsomes: qHTS cell viability counter screen (AID 1963579); also: nearly all actives have a fitted effect of over 45% in size
How it was run: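 Viability of p53RE-bla cells is measured as CellTiter-Glo luminescence following a 16 h, 37 C incubation with compound, liver microsomes from human donors and NADPH.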

[7] = p53 small molecule agonists, cell-based qHTS assay with rat liver microsomes: qHTS cell viability counter screen (AID 1963580); also: nearly all actives have a fitted effect of over 45% in size
How it was run: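 Luminescent ATP readout (CellTiter-Glo, 30 min at room temperature) reports viability of p53RE-bla HCT-116 cells after 16 h at 37 C with test compounds under metabolic activation by rat liver microsomes and NADPH at 0.5 mg/mL final each.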

[8] = p53 small molecule agonists, cell-based qHTS assay: qHTS cell viability counter screen (AID 1963581); also: nearly all actives have a fitted effect of over 45% in size
How it was run: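 Viability was counter-screened in parallel with the p53 agonist reporter by measuring intracellular ATP luminescence in the same HCT-116 p53RE-bla wells after 16 h compound treatment at 37 C.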

[9] = biological target: 5-hydroxytryptamine receptor 2A (Homo sapiens) (UniProt P28223); assay: 5-hydroxytryptamine receptor 2A (HTR2A) small molecule antagonists, cell-based qHTS assay (AID 1963586); also: nearly all actives have a fitted effect of over 45% in size
How it was run: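 CHO cells stably expressing human HTR2A were plated for 18 h at 37 C, then loaded with calcium dye for 1 h. Compounds were preincubated 5 min at room temperature before DOI (4 nM solution) was added. Kinetic fluorescence was read for 3 min.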

[10] = biological target: 5-hydroxytryptamine receptor 2A (Homo sapiens) (UniProt P28223); assay: 5-hydroxytryptamine receptor 2A (HTR2A) small molecule agonists, cell-based qHTS assay (AID 1963587); also: nearly all actives have a fitted effect of over 30% in size
How it was run: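 HTR2A-CHO cells, plated 18 h at 37 C/5% CO2, dye-loaded 1 h at 37 C; compounds in DMSO added by pin tool (agonist mode). Intracellular calcium flux read as kinetic fluorescence on FDSS over 2 min at 1 s intervals.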

[11] = biological target: Muscarinic acetylcholine receptor M1 (Homo sapiens) (UniProt P11229); assay: Cholinergic receptor muscarinic 1 (CHRM1) small molecule antagonists, cell-based qHTS assay (AID 1963588); also: nearly all actives have a fitted effect of over 40% in size
How it was run: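 Compounds were tested at 15 concentrations in three independent runs. Dye-loaded CHRM1-CHO cells were exposed 5 min at room temperature before stimulation by acetylcholine added at 50nM. Intracellular calcium was read kinetically on FDSS for 3 min.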

[12] = biological target: Muscarinic acetylcholine receptor M1 (Homo sapiens) (UniProt P11229); assay: Cholinergic receptor muscarinic 1 (CHRM1) small molecule agonists, cell-based qHTS assay (AID 1963589); also: nearly all actives have a fitted effect of over 35% in size
How it was run: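 Cells were plated and incubated 18 h at 37 C/5% CO2, loaded with calcium dye for 1 h at 37 C, then treated with compounds in DMSO. Fluorescence was recorded kinetically at 1 sec intervals.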

[13] = cAMP Responsive Elements (CRE) small molecule agonists, cell-based qHTS assay (AID 1963590)
How it was run: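 Cells carrying a CRE-driven beta-lactamase reporter (HEK 293T) are seeded, incubated overnight (18 h), and treated with test compounds for 3 h at 37 C; reporter activity is then detected with a FRET substrate after 2 h at room temperature.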

[14] = cAMP Responsive Elements (CRE) small molecule antagonists, cell-based qHTS assay (AID 1963591; active = well fitted inhibition curve with a large enough effect in the signal ratio in the repeat runs, not every such curve was filed as active; the % refers to the signal ratio)
How it was run: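 Cells (CRE-bla HEK 293T, DMEM with 10% dialyzed FBS and 25 mM HEPES) are seeded and incubated 18 h. Compounds are added with NKH477 agonist at 0.25 uM final for 3 h, then FRET substrate for 2 h.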

[15] = biological target: Beta-2 adrenergic receptor (Homo sapiens) (UniProt P07550); assay: Adrenergic beta2 receptor (ADRB2) small molecule antagonists, cell-based qHTS assay (AID 1963592); also: series mostly up to about 92 µM; nearly all actives have a fitted effect of over 50% in size
How it was run: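 Assay format: CHO-ADRB2 cells, 18-20hr seeding at 37C/5% CO2, then compound plus 1nM isoproterenol agonist mix for 0.5hr RT. Homogeneous time-resolved fluorescence cAMP detection after 1hr, expressed as 665/615 nm ratio.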

[16] = biological target: Beta-2 adrenergic receptor (Homo sapiens) (UniProt P07550); assay: Adrenergic beta2 receptor (ADRB2) small molecule agonists, cell-based qHTS assay (AID 1963593);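 also: CHO cells stably overexpressing human ADRB2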
How it was run: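 CHO cells stably over-expressing ADRB2 were plated overnight at 37C, then dosed with compounds plus a stimulation mix containing 100uM IBMX and 25uM Ro-20-1724 for 0.5hr at room temperature. cAMP was measured by HTRF competition, 1hr.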

[17] = biological target: D(2) dopamine receptor (Homo sapiens) (UniProt P14416); assay: Dopamine D2 receptor (DRD2) small molecule agonists, cell-based qHTS assay (AID 1963594); also: nearly all actives have a fitted effect of over 35% in size
How it was run: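 HEK293 cells stably expressing DRD2 were cultured 24 h at 37 C, then given Ro20-1724 (0.1 mM final) and compounds for 10 min at room temperature. NKH477 (200nM) was then added for 30 min. cAMP was read by HTRF.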

[18] = biological target: D(2) dopamine receptor (Homo sapiens) (UniProt P14416); assay: Dopamine D2 receptor (DRD2) small molecule antagonists, cell-based qHTS assay (AID 1963595; active = well fitted inhibition curve with a large enough effect in the signal ratio in the repeat runs, with a control signal flat; the % refers to the signal ratio)
How it was run: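 Cells were plated and grown for 24 h at 37 °C. Ro20-1724 (0.1 mM final) went in first, then compound for 10 min. NKH477 (200 nM) with quinpirole (12 nM) followed for 30 min at RT, then HTRF detection reagents for 1 h.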
% is scaled to controls: 0 for no effect and ±100 for the full control effect.

Sequence of KiSS-1 receptor (Homo sapiens) (Q969F8 whole entry, looked up): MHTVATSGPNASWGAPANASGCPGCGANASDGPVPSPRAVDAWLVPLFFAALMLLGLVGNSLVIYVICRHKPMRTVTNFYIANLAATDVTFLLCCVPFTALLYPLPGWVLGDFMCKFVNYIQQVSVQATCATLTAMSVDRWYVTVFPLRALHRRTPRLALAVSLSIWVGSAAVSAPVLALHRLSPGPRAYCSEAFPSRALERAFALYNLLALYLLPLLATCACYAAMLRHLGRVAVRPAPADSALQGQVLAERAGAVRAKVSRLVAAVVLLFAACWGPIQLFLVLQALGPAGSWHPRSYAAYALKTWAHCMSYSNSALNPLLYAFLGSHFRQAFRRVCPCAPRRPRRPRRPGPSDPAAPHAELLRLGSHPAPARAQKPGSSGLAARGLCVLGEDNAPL
Sequence of D(2) dopamine receptor (Homo sapiens) (P14416 whole entry, looked up): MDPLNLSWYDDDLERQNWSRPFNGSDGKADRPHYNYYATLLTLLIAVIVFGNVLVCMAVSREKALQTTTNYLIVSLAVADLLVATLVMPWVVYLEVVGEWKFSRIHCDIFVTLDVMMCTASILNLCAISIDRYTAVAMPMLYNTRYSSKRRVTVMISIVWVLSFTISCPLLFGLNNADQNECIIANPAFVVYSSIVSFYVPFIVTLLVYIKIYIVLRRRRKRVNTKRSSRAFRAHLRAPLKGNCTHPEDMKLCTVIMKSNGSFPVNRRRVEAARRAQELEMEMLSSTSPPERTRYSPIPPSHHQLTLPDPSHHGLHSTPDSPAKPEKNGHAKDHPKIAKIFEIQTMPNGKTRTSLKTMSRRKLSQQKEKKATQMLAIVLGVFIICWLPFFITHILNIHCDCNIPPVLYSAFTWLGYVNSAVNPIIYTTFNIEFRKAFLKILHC
Sequence of Muscarinic acetylcholine receptor M1 (Homo sapiens) (P11229 whole entry, looked up): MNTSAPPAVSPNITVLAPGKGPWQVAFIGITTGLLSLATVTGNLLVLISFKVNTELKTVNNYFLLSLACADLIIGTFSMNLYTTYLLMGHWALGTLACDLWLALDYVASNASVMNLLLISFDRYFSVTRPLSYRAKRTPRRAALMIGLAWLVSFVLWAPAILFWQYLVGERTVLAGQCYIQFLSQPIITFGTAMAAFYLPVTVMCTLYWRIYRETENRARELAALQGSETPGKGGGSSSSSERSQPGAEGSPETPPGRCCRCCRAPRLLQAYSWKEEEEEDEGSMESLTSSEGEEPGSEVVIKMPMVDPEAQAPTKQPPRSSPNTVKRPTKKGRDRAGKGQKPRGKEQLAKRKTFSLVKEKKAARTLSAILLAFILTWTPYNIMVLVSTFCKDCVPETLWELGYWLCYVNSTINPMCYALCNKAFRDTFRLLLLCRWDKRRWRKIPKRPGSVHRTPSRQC
Sequence of 5-hydroxytryptamine receptor 2A (Homo sapiens) (P28223 whole entry, looked up): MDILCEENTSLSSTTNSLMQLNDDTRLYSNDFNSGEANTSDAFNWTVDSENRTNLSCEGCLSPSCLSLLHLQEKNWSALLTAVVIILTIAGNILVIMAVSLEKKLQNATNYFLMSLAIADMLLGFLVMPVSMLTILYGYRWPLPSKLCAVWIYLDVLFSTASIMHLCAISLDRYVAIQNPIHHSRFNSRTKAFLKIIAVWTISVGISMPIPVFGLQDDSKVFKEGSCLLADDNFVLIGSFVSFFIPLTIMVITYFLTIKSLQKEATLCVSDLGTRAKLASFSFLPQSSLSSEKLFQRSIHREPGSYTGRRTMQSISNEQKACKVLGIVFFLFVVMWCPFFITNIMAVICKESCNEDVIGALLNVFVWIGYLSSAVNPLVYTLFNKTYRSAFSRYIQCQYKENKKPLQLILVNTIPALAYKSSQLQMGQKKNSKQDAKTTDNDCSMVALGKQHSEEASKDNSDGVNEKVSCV
Sequence of Beta-2 adrenergic receptor (Homo sapiens) (P07550 whole entry, looked up): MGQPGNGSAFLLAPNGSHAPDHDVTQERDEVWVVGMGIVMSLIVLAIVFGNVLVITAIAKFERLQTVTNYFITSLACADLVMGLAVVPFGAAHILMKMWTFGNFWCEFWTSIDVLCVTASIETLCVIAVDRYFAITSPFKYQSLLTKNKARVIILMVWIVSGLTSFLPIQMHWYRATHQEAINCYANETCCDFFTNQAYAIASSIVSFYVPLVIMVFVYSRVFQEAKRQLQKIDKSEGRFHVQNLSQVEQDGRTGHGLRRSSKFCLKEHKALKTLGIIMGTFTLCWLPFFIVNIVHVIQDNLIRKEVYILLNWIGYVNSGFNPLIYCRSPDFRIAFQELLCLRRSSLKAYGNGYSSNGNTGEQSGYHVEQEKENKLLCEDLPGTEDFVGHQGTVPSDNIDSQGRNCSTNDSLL
Sequence of Gonadotropin-releasing hormone receptor (Homo sapiens) (P30968 whole entry, looked up): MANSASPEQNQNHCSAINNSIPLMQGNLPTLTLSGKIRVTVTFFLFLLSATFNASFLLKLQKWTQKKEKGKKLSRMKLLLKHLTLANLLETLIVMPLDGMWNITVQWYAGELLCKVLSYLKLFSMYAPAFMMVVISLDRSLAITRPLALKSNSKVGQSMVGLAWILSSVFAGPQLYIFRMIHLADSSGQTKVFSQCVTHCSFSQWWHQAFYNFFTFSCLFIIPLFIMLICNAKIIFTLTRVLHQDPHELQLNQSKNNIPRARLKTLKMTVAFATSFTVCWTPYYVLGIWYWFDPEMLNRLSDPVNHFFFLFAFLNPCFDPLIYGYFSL

FB(F)F
inactive: Potency [1] | Potency [2] | Potency [3] | Potency [4] | Potency [5] | Potency [6] | Potency [7] | Potency [8] | Potency [9] | Potency [10] | Potency [11] | Potency [12] | Potency [13] | Potency [14] | Potency [15] | Potency [16] | Potency [17] | Potency [18]

COc1cc(OC)c2ccc(=O)oc2c1
inactive: Potency [1] | Potency [2] | Potency [3] | Potency [4] | Potency [5] | Potency [6] | Potency [7] | Potency [8] | Potency [9] | Potency [10] | Potency [11] | Potency [12] | Potency [13] | Potency [14] | Potency [15] | Potency [17] | Potency [18]

CC(=O)C(=O)CC(C)C
inactive: Potency [1] | Potency [2] | Potency [3] | Potency [4] | Potency [5] | Potency [6] | Potency [7] | Potency [8] | Potency [9] | Potency [10] | Potency [11] | Potency [12] | Potency [13] | Potency [14] | Potency [15] | Potency [16] | Potency [17] | Potency [18]

C=C(C)C(=O)OCc1ccccc1
inactive: Potency [1] | Potency [2] | Potency [3] | Potency [4] | Potency [5] | Potency [6] | Potency [7] | Potency [8] | Potency [9] | Potency [10] | Potency [11] | Potency [12] | Potency [13] | Potency [14] | Potency [15] | Potency [16] | Potency [17] | Potency [18]

O=C(NN1CCCC1)NS(=O)(=O)c1ccc(Cl)cc1
inactive: Potency [1] | Potency [2] | Potency [3] | Potency [4] | Potency [5] | Potency [6] | Potency [7] | Potency [8] | Potency [9] | Potency [10] | Potency [11] | Potency [12] | Potency [13] | Potency [14] | Potency [15] | Potency [17]

CC(=O)Nc1ccc(OCCOCCOc2ccc(NC(C)=O)cc2)cc1
inactive: Potency [1] | Potency [2] | Potency [3] | Potency [4] | Potency [5] | Potency [6] | Potency [7] | Potency [8] | Potency [9] | Potency [10] | Potency [11] | Potency [12] | Potency [13] | Potency [14] | Potency [15] | Potency [16] | Potency [17] | Potency [18]

CCOCC(C)O (stereo not given)
inactive: Potency [1] | Potency [2] | Potency [3] | Potency [4] | Potency [5] | Potency [6] | Potency [7] | Potency [8] | Potency [9] | Potency [10] | Potency [11] | Potency [12] | Potency [13] | Potency [14] | Potency [15] | Potency [16] | Potency [17] | Potency [18]

CC(C)COC(=O)C(C)C
inactive: Potency [1] | Potency [2] | Potency [3] | Potency [4] | Potency [5] | Potency [6] | Potency [7] | Potency [8] | Potency [9] | Potency [10] | Potency [11] | Potency [12] | Potency [13] | Potency [14] | Potency [15] | Potency [17]

CC1CCC(=O)C1=O (stereo not given)
inactive: Potency [1] | Potency [2] | Potency [3] | Potency [4] | Potency [5] | Potency [6] | Potency [7] | Potency [8] | Potency [9] | Potency [10] | Potency [11] | Potency [12] | Potency [13] | Potency [14] | Potency [15] | Potency [17]

Nc1cccc(O)c1
inactive: Potency [1] | Potency [2] | Potency [3] | Potency [4] | Potency [5] | Potency [6] | Potency [7] | Potency [8] | Potency [9] | Potency [10] | Potency [11] | Potency [12] | Potency [13] | Potency [14] | Potency [15] | Potency [16] | Potency [17] | Potency [18]

CCCCCCOC(=O)CC(CC(=O)OCCCCCC)(OC(=O)CCC)C(=O)OCCCCCC
inactive: Potency [1] | Potency [2] | Potency [3] | Potency [4] | Potency [5] | Potency [6] | Potency [7] | Potency [8] | Potency [9] | Potency [10] | Potency [11] | Potency [12] | Potency [13] | Potency [14] | Potency [15] | Potency [16] | Potency [18]

Nc1ccc(/C=C/c2ccc(N)cc2S(=O)(=O)O)c(S(=O)(=O)O)c1
inactive: activity change, negative = cytotoxicity [1] -4.83% [at 0.349 µM] | activity, positive = activation [2] -0.938% [at 0.349 µM] | activity change [3] -1.31% [at 0.217 µM, stronger effect = higher value] | activation [4] -0.667% [at 0.29 µM] | activation [5] -1.11% [at 0.217 µM] | activity change, negative = cytotoxicity [6] -0.304% [at 0.249 µM] | activity change, negative = cytotoxicity [7] 0.884% [at 0.249 µM] | activity change, negative = cytotoxicity [8] -1.67% [at 0.249 µM] | activity, negative = inhibition [9] 63.5% [at 0.233 µM] | activation [10] 1.96% [at 0.292 µM] | activity, negative = inhibition [11] 18% [at 0.232 µM] | activation [12] 0.145% [at 0.29 µM] | activation [13] -0.633% [at 0.349 µM] | activity change, negative = inhibition [14] -10.6% [at 0.349 µM] | activity change, negative = inhibition [15] -6.48% [at 0.349 µM] | activation [16] -7.68% [at 0.349 µM] | activity change, negative = inhibition [18] 6.36% [at 0.348 µM]

CCCCCC(C)O (stereo not given)
inactive: Potency [1] | Potency [2] | Potency [3] | Potency [4] | Potency [5] | Potency [6] | Potency [7] | Potency [8] | Potency [9] | Potency [10] | Potency [11] | Potency [12] | Potency [13] | Potency [14] | Potency [15] | Potency [16] | Potency [17] | Potency [18]

CCCCCCCCC(CO)CCCCCC (stereo not given)
inactive: Potency [1] | Potency [2] | Potency [3] | Potency [4] | Potency [5] | Potency [6] | Potency [7] | Potency [8] | Potency [9] | Potency [10] | Potency [11] | Potency [12] | Potency [13] | Potency [14] | Potency [15] | Potency [16] | Potency [17] | Potency [18]

CCC(=O)OCCOc1ccccc1
inactive: Potency [1] | Potency [2] | Potency [3] | Potency [4] | Potency [5] | Potency [6] | Potency [7] | Potency [8] | Potency [9] | Potency [10] | Potency [11] | Potency [12] | Potency [13] | Potency [14] | Potency [15] | Potency [17] | Potency [18]

— PubChem BioAssay (Tox21)
